# Test results reported in PubChem BioAssay.
# The source made the active and inactive calls. How the calls were made is not given here.
# Biological target: Pantothenate synthetase (Mycobacterium tuberculosis (strain ATCC 25618 / H37Rv)) (UniProt P9WIL5)
# Assay: Recombinant Mtb pantothenate synthetase (PanC) inhibitors, coupled enzyme, confirmatory (AID 375);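 further: 0% = full reaction with vehicle and 100% = no enzyme background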
# Details: coupled enzyme assay; at 10 µM, stronger effect = higher value
# Pantothenate synthetase (Mycobacterium tuberculosis (strain ATCC 25618 / H37Rv)), sequence (P9WIL5 whole entry, looked up): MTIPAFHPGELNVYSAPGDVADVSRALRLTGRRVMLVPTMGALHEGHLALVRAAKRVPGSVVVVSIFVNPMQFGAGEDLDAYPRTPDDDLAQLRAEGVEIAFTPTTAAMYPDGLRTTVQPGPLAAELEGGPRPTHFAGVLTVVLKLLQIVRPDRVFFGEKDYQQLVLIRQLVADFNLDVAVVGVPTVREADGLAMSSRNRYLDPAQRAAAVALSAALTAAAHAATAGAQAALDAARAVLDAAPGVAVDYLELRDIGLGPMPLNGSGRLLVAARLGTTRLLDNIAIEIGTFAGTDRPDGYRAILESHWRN
row,Structure (SMILES),inhibition
1,COC(=O)Cc1c(C)nc2nc(-c3ccco3)[nH]n2c1=O,2% (inactive)
2,COc1ccc(S(=O)(=O)N(C)CC(=O)N2CCCCC2)cc1Cl,0% (inactive)
3,COC(=O)c1ccc(NC(=O)CN2CCCC2)cc1,0% (inactive)
4,COc1ccccc1CC1(C)NC(=O)N(CC(=O)Nc2cc(C)on2)C1=O (configuration not stated),1% (inactive)
5,COCCOC(=O)C1=C(C)N=c2s/c(=C\c3cccs3)c(=O)n2C1c1cccs1 (configuration not stated),1% (inactive)
6,COc1cccc(NC(=O)N2CCN(C(=O)C(Cc3ccc(OC)c(OC)c3)NC(C)=O)CC2)c1 (configuration not stated),0% (inactive)
7,CC(=O)Nc1ccc(-c2cc3ccccc3o2)cc1,8% (inactive)
8,Cc1cccc(N2C(=O)CC(N3CCN(Cc4ccc(Cl)cc4)CC3)C2=O)c1 (configuration not stated),0% (inactive)
9,OC(CCN1CCCCC1)(c1ccccc1)c1ccccc1,3% (inactive)
10,CC1CN(c2nc(-c3ccccc3)nc3ccccc23)CC(C)O1 (configuration not stated),0% (inactive)
11,C/C=C(\CS(=O)(=O)c1ccccc1)S(=O)(=O)c1ccccc1,0% (inactive)
12,Cc1nc(C)c(C(=O)C2=C(O)C(=O)N(CCN3CCOCC3)C2c2ccco2)s1 (configuration not stated),9% (inactive)
13,CCN1C(=O)NC(c2cc(Br)ccc2OC)C(C(=O)OC)=C1C (configuration not stated),0% (inactive)
14,COc1ccc(Cn2nnnc2C(c2ccncc2)N2CCOCC2)cc1 (configuration not stated),0% (inactive)
15,COC(=O)CSC1=C(C#N)C(c2ccccc2)CC(=O)N1 (configuration not stated),0% (inactive)
16,COC(=O)c1ccccc1NS(=O)(=O)c1ccc(F)cc1,0% (inactive)
17,COc1ccccc1C(=O)NCCNC(=O)c1ccco1,0% (inactive)
